Results published in PubChem BioAssay AID1347055 (National Center for Advancing Translational Sciences (NCATS), 2019).
“And” between values parts separate entries of the source, which are not always exact repeats. Equal entries are not always repeated. The whole screen tested about 54,000 compounds, of which about 120 (0.22%) were called active. About 8% were inconclusive and are not listed. The call rests on the fitted dose curve; in most records, active means well fitted inhibition curve with a large enough effect; inconclusive means small, poorly fitted or top-dose-only effect, or effect the other way; inactive means flat fitted curve, though single readings scatter. The entries come from a sample that favours actives as a whole. Some structures have more than one record in an assay (separate samples or runs), and their calls can disagree.

molecular target: Fumarate hydratase, mitochondrial (Homo sapiens) (UniProt P07954); experiment: Identification of activators of human fumarate hydratase by quantitative high-throughput screening; settings: FH coupled MDH/diaphorase resazurin fluorescence, 15 min; series mostly up to 79.9 µM; activity change, negative = inhibition: at the top concentration; further: the screen sought activators but most active calls are inhibition curves; nearly all actives have a fitted effect of over 45% in size
Source text: Fumarate hydratase (FH) is a metabolic enzyme that is part of the Krebs-cycle, and reversibly catalyzes the hydration of fumarate to malate. Mutations of the FH gene have been associated with fumarate hydratase deficiency (FHD), hereditary leiomyomatosis, renal cell cancer (HLRCC), and other diseases. Currently there are no high-quality small molecule probes for studying human fumarate hydratase. To address this, we developed a quantitative high throughput screening (qHTS) FH assay and screened a total of 57,037 compounds in dose-response. While no inhibitors of FH were confirmed, a series of phenyl-pyrrolo-pyrimidine-diones (12 compounds) were identified as activators of human fumarate hydratase. […] The binding of two compounds from the series to human fumarate hydratase was confirmed by microscale thermophoresis. The low hit rate in this screening campaign confirmed that FH is a "tough target" to modulate, and the small molecule activators of human fumarate hydratase reported here may serve as a starting point for further optimization and development into cellular probes of human FH and potential drug candidates.
For primary high-throughput screen, 3 ul of FH solution (containing 13.33nM human fumarate hydratase, 13.33IU/ml malic dehydrogenase, 0.2mM NAD, 0.067mg/ml diaphorase and 0.067mM resazurin in the assay buffer (50 mM Tris pH 8.0, 5 mM MgCl2, 0.01% Brij 3) was dispensed into each well in a black solid bottom 1536-well assay plate (Greiner Bio-One) using a BioRAPTR FRD dispenser (Beckman Coulter, Brea, CA). A 1536-well pintool dispenser outfitted with 20 nl pins (Wako Automation, San Diego, CA) was used to transfer 20 nL of DMSO-solubilized compound (Cherrypick plates) to each 1536-well assay plate. Each compound was screened at five concentrations: 15 nM, 151 nM, 1.5 uM, 15.4 uM, 76.9 uM. Following compound transfer, plates were incubated in room temperature for 10 minutes. 1 uL of substrate solution containing fumaric acid (160 uM) was dispensed via BioRAPTR FRD to initiate the reaction. Plates were immediately transferred to a ViewLux microplate imager (PerkinElmer, Waltham, MA), and any resulting resorufin fluorescence was measured (exitation/emission, 525/598 nm) at 0 and 15 minutes. The exposure time is 1 second. Fluorescence from each well was normalized using enzyme-free and DMSO-treated control wells on each plate, and changes in fluorescence (delta RFU) were calculated using the difference in fluorescent signal for each well at 15 minutes versus 0 minutes.
On the % scale 0 is the no-effect control and ±100 the full control effect; potency means the concentration at half of the fitted maximal effect.

Fumarate hydratase, mitochondrial (Homo sapiens), sequence (P07954 whole entry, looked up): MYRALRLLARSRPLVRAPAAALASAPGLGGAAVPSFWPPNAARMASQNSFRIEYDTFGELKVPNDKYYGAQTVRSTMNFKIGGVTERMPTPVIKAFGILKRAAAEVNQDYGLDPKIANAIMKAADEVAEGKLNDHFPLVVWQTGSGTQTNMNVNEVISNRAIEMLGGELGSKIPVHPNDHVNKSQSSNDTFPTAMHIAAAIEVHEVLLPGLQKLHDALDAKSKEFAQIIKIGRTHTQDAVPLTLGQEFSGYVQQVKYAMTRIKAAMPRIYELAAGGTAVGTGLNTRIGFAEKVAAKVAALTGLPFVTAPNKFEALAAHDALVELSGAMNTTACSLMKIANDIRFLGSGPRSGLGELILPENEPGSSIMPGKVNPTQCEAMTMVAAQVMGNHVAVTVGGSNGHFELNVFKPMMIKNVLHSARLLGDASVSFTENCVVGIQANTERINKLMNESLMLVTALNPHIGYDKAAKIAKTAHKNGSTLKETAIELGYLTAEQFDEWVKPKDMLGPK

Activity change, negative = inhibition, inactive:
COc1ccc(NC(=O)c2ccco2)cc1NC(=O)COc1ccc(C)c(C)c1 1.59%, CCOc1ccccc1CNC(=O)c1ccc(-n2c(C)cc3c2CCC(C)C3)cc1 (centres undefined) -9.65%, O=C(CN1C(=O)COc2ccc(S(=O)(=O)N3CCOCC3)cc21)N1CCN(c2cccc(Cl)c2)CC1 -5.4%, C/C=C(/COC(=O)/C(C)=C/C)C(=O)OC/C=C/c1ccc(OC)cc1 -4.5% [at 53.3 µM], Cc1cn(CCN2CCN(c3ccccc3-c3cc(C#N)cc(C(=O)NCCCN4CCCC4)c3)CC2)c2ccccc12 -5.7%, COc1ccc(CCN2C(=O)N(c3cccc(OC)c3)C(=O)C2CC(=O)Nc2ccccc2)cc1 (centres undefined) -34.4%, COc1cc(Nc2nc3ccccc3nc2NS(=O)(=O)c2cccc(NC(=O)c3ccc(C)c(OC)c3)c2)cc(OC)c1 -14.2%, Cc1cc2ccccc2n1CCNC(=O)c1ccc(F)cc1 -12.2%, COc1cccc(N=C2SC(C(=O)Nc3cccc(Cl)c3)CC(=O)N2C)c1 (centres undefined) -17%, CC(C)CC(=O)O[C@@H]1O[C@H](CO)[C@@H](O[C@H]2O[C@H](C)[C@@H](N[C@H]3C=C(CO)[C@@H](O[C@H]4O[C@H](CO)[C@@H](O[C@H]5O[C@H](CO)[C@@H](O[C@H]6O[C@H](CO)[C@@H](O)[C@H](O)[C@H]6O)[C@H](O)[C@H]5O)[C@H](O)[C@H]4O)[C@H](O)[C@H]3O)[C@H](O)[C@H]2O)[C@H](O)[C@H]1O 8.78% [at 20.6 µM], O=C(/C=C/c1ccc(O)cc1)OCC1=C[C@@H](O)[C@@H]2C=CO[C@@H](O[C@@H]3O[C@H](CO)[C@@H](O)[C@H](O)[C@H]3O)[C@H]12 -7.41% [at 53.3 µM], C[C@@H]1C/C=C/C=C\C=C\C=C\[C@H](O[C@@H]2O[C@H](C)[C@@H](O)[C@H](N)[C@@H]2O)C[C@@H]2O[C@](O)(C[C@@H](O)C[C@H]3O[C@@H]3/C=C/C(=O)O1)C[C@H](O)[C@H]2C(=O)O -0.5% [at 20.6 µM], C[C@@H]1COCCN1c1cc(C2(S(C)(=O)=O)CC2)nc(-c2cccc3[nH]ccc23)n1 -3.26%, Cc1cc(C)c2oc(C(=O)Nc3ccc(S(=O)(=O)N(C)c4ccccc4)cc3)cc(=O)c2c1 -17.4%, C=C1CCC[C@]2(C)CC/C(=C(/CO)C(=O)OC)C[C@@H]12 -6.7%, C#C[C@]1(O)CC[C@H]2[C@@H]3CCC4=C/C(=N/O)CC[C@@H]4[C@H]3CC[C@@]21CC 5.71%, C[C@H]1COCCN1c1cc(C2(S(=O)(=O)C3CC3)CC2)nc(-c2ccc(NC(=S)NCCO)cc2)n1 -2.67%, CC(C)C(=O)Nc1nc2c(s1)CC(C(C)(C)C)CC2 (centres undefined) -26%, CCOc1cc(/C=C(\C#N)C(=O)Nc2ccccc2C)ccc1OCc1cc(=O)n2nc(CC)sc2n1 -13.3%, C=C1[C@@H](C)[C@H]2[C@H](Cc3c[nH]c4ccccc34)NC(=O)[C@]23C(=O)/C=C/C(=O)[C@H](O)/C(C)=C\[C@@H](C)C/C=C/[C@H]3[C@@H]1O -1.88% [at 53.3 µM], CCOC(=O)CSc1nc2c(sc3ccccc32)c(=O)n1CCCN1CCCC1 -0.602%, CCc1cc2c(cc(C(=O)OC)n2Cc2nc(-c3ccc(C)cc3)oc2C)s1 -12%, O=C(Cn1c(=O)n(Cc2cccs2)c(=O)c2cccnc21)Nc1ccc(F)cc1 -20.5%, CC1(C)C[C@H]2C3=CCC4[C@@]5(C)CC[C@H](O[C@H]6O[C@H](C(=O)O)[C@@H](O)[C@H](O)[C@H]6O[C@H]6O[C@H](CO)[C@@H](O)[C@H](O)[C@H]6O[C@@H]6O[C@H](CO)[C@@H](O)[C@H](O)[C@H]6O)[C@](C)(CO)C5CC[C@@]4(C)[C@]3(C)CC[C@@]2(C)[C@H](O[C@@H]2OC[C@H](O)[C@H](OC3O[C@H](CO)[C@@H](O)[C@H](O)[C@H]3O)[C@H]2O)[C@@H]1O (some centres undefined) 17.6% [at 13.5 µM], CCOC(=O)c1[nH]c(C)c(CCC(=O)NCc2ccccc2C)c1C -3.89%, COc1ccccc1-n1c(SCC(=O)Nc2nc3ccc(C)cc3s2)nc2c(c1=O)SCC2 -7.7% [at 53.3 µM], CCC/C=C/C=C/C1CC(O)C2(O)C(=O)OCC12 (centres undefined) 0.378%, COc1ccc(N2CCN(C(=O)c3c(C)oc4nc(C)nc(N5CCCC5)c34)CC2)cc1 -7.16%, COc1ccc(C)cc1NC(=O)COCc1cc(-c2cccs2)on1 -26.2%, CC(F)(F)CN1CCOc2c(nn(-c3ccccc3Cl)c2-c2ccc(Cl)cc2)C1=O -12.3%, CC(=O)/C=C/C1(O)C(C)(C)CC(O)CC1(C)O (centres undefined) 7.46%, CC(O)/C=C/C1(O)C2(C)COC1(C)CC(O)C2 (centres undefined) -5.68%, COc1ccc(NC(=O)c2ccc(-c3ccc(C(=N)N)cc3C)cc2)cc1N1CCN(C)CC1 -13.4%, CNC(=O)c1ccc(-c2nc(CN3CCc4ccccc43)c(C)o2)cc1 -16.3%, CCOc1ccccc1NC(=O)Cn1c2ncccc2c(=O)n1-c1ccc(C)c(C)c1 -3.35%, CCOC(=O)c1[nH]c(C)c(CCC(=O)N2CCN(c3ccccc3)CC2)c1C -6.53%, C=C1CCC2C(C)(C(=O)OC)CCCC2(C)C1CCC1=CCOC1=O (centres undefined) -5.08% [at 53.3 µM], CCOC(=O)c1ccc(NC(=O)c2c(NCc3cccs3)sc3c2CCCC3)cc1 -9.56%, CCC/C=C/C(=O)O[C@H]1CC(C)(C)CC2[C@]13[C@H](O)O[C@@]21CCC2[C@@]4(C)CC[C@H](O[C@@H]5O[C@H](C(=O)O)[C@@H](O)[C@H](O[C@@H]6O[C@H](CO)[C@H](O)[C@H](O)[C@H]6O[C@@H]6O[C@@H](C)[C@H](O)[C@@H](O)[C@H]6O[C@@H]6OC[C@](O)(CO)[C@H]6O)[C@H]5O[C@@H]5O[C@H](CO)[C@H](O)[C@H](O)[C@H]5O)C(C)(C)C4CC[C@@]2(C)[C@]1(C)C[C@H]3OC(C)=O (some centres undefined) 27.8% [at 13.5 µM], Cc1nc2nc(NCc3cccc(Br)c3)[nH]n2c(=O)c1Cc1ccccc1 -4.21%, CC[C@H](C)[C@H](NC(=O)[C@H]([C@@H](C)CC)N(C)C(C)=O)C(=O)N[C@H](C(=O)N[C@@H](CC(C)C)C(=O)[C@@]1(C)CO1)[C@@H](C)O -8.46%, CCOc1ccc(S(=O)(=O)N2CCCCCC2)c2ccccc12 -12.1%, C[C@H]1CC[C@@H]2N(C1)C[C@@H]1[C@H]([C@@H](O)[C@H](O)[C@]3(O)[C@H]1C[C@@]14OC5(O)[C@@H](C[C@@H](O)[C@@H]31)[C@]4(C)CC[C@@H]5O)[C@]2(C)O 4.66% [at 53.3 µM], CC(=O)O[C@@H]1CC2C(C)(C)C(=O)C=C[C@]2(C)C2CC[C@]3(C)C(=CC(=O)[C@@H]3c3ccoc3)[C@@]21C (some centres undefined) 8.3% [at 53.3 µM], CCN(CC)C(=O)CSc1nc2ccsc2c(=O)n1Cc1ccccc1Cl -3.5%, Cc1c(C2=CCN(C(=O)N(C)C(C)C)CC2)nnn1-c1cccnc1F -2.43%, COC(=O)C12C(=O)C(C)=C(O)C1(C)C(C)=CC1C3(CO)CCC(O)C(C)(C)C3CCC12C (centres undefined) 2.3% [at 53.3 µM], COC(=O)[C@]12CCC(C)(C)C[C@@H]1[C@@H]1C(=O)C=C3[C@]4(C)C=C(C#N)C(=O)C(C)(C)[C@@H]4CC[C@@]3(C)[C@]1(C)CC2 -10.3%, CC(O)C1CCC2C3CCC4CC(OC5OC(C(=O)O)C(O)C(O)C5O)CCC4(C)C3CCC12C (centres undefined) -5.83%, COc1cc(O)c(C(=O)CCc2ccc(O)cc2)c(O[C@@H]2O[C@H](CO)[C@@H](O)[C@H](O)[C@H]2O)c1 -13.3% [at 53.3 µM], CCN(Cc1ccccc1)C(=O)CCS(=O)(=O)c1ccc2c(c1)oc(=O)n2C -6.23%, CCOc1ccc(CCNC(=O)CN(c2ccc(C)cc2)S(=O)(=O)N(C)C)cc1OCC -7.19%, CCOc1ccc(-n2c(SCC(=O)NCc3ccccc3)nc3n[nH]c(C)c3c2=N)cc1 -3.31%, Cc1ccc2nc(COc3cccc(NC(=O)c4ccccc4Cl)c3)cc(=O)n2c1 -7.7%, Clc1ccc2ncc(-c3cccc(NC4CCNCC4)n3)n2c1 5.21%, CCOC(=O)c1cc(OC(=O)c2ccccc2Cl)n(-c2ccccc2)n1 -5.8%, COc1ccc(-c2cn3c(C)c(C(=O)Nc4cc(C)cc(C)c4)sc3n2)cc1 -2.84%, CC(C)(OC1OC(CO)C(O)C(O)C1O)C1CCC(O)(CO)C2CC(O)C(C)(O)C2C1 (centres undefined) 8.59% [at 53.3 µM], O=c1[nH]c2ccc(C#CCN3CCC(Cc4ccccc4)CC3)cc2[nH]1 -15.1%, Cn1c(SCC(=O)N2CCC[C@H]2C(=O)Nc2ccccc2-c2ccccc2)nc2ccccc21 0.115%, CCCOc1cccc(C(=O)Nc2cccc(NC(=O)c3ccc(C(C)(C)C)cc3)c2)c1 -3.92%, CCOc1cccc(CC(=O)N2CCc3c([nH]c4ccccc34)C2c2ccc(F)cc2)c1OCC (centres undefined) -21.3%, COC(=O)C1=CO[C@@H](O[C@@H]2O[C@H](CO)[C@@H](O)[C@H](O)[C@H]2O)[C@H]2[C@@H]1C=C[C@]21C=C([C@H](C)OC(=O)/C=C/c2ccc(O[C@@H]3O[C@H](CO)[C@@H](O)[C@H](O)[C@H]3O)cc2)C(=O)O1 0.414% [at 20.6 µM], COc1ccc(NC(=O)CCN2CCN(CCO)CC2)cc1 9.05%, CCCCC1CCN(CCCN2C(=O)CCc3ccccc32)CC1 -0.254%, Cc1ccc(S(=O)(=O)NCc2nc3nc(C)cc(C)n3n2)cc1 -12.1%, Cc1cc(NC(=O)CC(C)C)cc(-c2nc3ncccc3o2)c1O -0.21%, Cc1ccc(S(=O)(=O)N2CCC(C(=O)Nc3cc(C)ccc3C)CC2)cc1 -35.1%, COc1cc(C2c3cc(O)c(OC)cc3CC(CO)C2CO)ccc1O (centres undefined) -1.89% [at 53.3 µM], C/C1=C\CC(C)(C)/C=C/C/C(C(=O)O)=C/CC1 -17.8%, CO[C@H]1C[C@@H]2CC[C@@H](C)[C@@](O)(O2)C(=O)C(=O)N2CCCC[C@H]2C(=O)O[C@H]([C@H](C)C[C@H]2CC[C@@H](OP(C)(C)=O)[C@H](OC)C2)CC(=O)[C@H](C)/C=C(\C)[C@@H](O)[C@@H](OC)C(=O)[C@H](C)C[C@H](C)/C=C/C=C/C=C/1C -2.79% [at 53.3 µM], O=C(Nc1ccc2nc(SCC(=O)N3CCCc4ccccc43)sc2c1)c1ccc(F)cc1 -6.95%, O=C(CSCc1cnn(-c2ccccc2)c1-n1cccc1)NCc1ccccc1Br -11.3%, Cc1cc(C)c2sc(NC(=O)c3ccc(S(=O)(=O)N4CCCC4)cc3)nc2c1 3.95%, O=C(C1CCCN(S(=O)(=O)c2cccc3nonc23)C1)N1CCN(c2ccccc2F)CC1 (centres undefined) -8.31%, O=C(Cn1c(=O)n(-c2ccc(F)cc2)c(=O)c2sccc21)Nc1cccc(C(F)(F)F)c1 -16.2%, COC(=O)N1CCC(n2ncc3c(N4CCOCC4)nc(-c4ccc(NC(=O)Nc5ccc(CO)cc5)cc4)nc32)CC1 -11%

Potency, inactive and 6.92 µM (active):
CNCC(O)c1ccc(O)c(O)c1 (centres undefined)

Potency, active:
CCOc1ccccc1CNC(=O)Nc1cn(CC(C)C)c(=O)c2ccccc12 28.2 µM [activator]
